Percent activity (GTP binding) data for 97 compounds are collected here from PubChem BioAssay AID764 (NMMLSC, 2007).

Among all 190,000 compounds or so, about 220 (0.12%) were called active. About 2% were inconclusive and are not listed. This is one part of a sample in which actives are shown more often than they occur. A number with no mark means an inactive call.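 The calls were made as follows: active = GTP binding at least 20 percentage points away from the 100% baseline, in either direction, so actives lie on both sides; inconclusive = Compound likely fluorescent itself, or too few beads counted; inactive = the rest.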

The assay deals with Ras-related C3 botulinum toxin substrate 1 (Homo sapiens) (UniProt P63000). In words: activated Rac1 mutant nucleotide binding changes – biochemical, bead-based flow cytometry, multiplex, fluorescent GTP, primary screen (AID 764). The note with it: GST-Rac1 activated beads, at 10 µM, actives lie on both sides, 100% means binding = to untreated wells. A general note: In flow cytometry, cells or beads pass a laser one at a time.
On to `CS(=O)(=O)Nc1cccc(-c2cn3ccccc3n2)c1`, for which the percent activity (GTP binding) was 96%. Take `CC(NC(=O)COC(=O)c1ccc(Cl)cc1O)c1ccc(F)cc1` (configuration not stated): the percent activity (GTP binding) is 99%. With `CC1Cc2ccccc2N1S(=O)(=O)c1c(N)n(C)c(=O)n(C)c1=O` (configuration not stated), the percent activity (GTP binding) is 102%. Turning to `Cc1cc(N2CCOCC2)nc2ccc(NC(=S)N3CCN(Cc4ccccc4)CC3)cc12`, the percent activity (GTP binding) was 96%. Turning to `CC(C)N(Cc1nc(-c2ccc3c(c2)OCO3)no1)CC1CCC(=O)N1` (configuration not stated), the percent activity (GTP binding) is 98%.

Take `Cn1c(SCC(=O)NC2CCCCC2)nnc1-c1ccc(N)cc1`: the percent activity (GTP binding) was 96%.

Consider `CCCCN(C(=O)c1ccc(OC(F)(F)F)cc1)c1c(N)n(CCC)c(=O)[nH]c1=O`, for which the percent activity (GTP binding) was 96%. For the compound `CSc1ncccc1C(=O)NC1CCCCCC1`, the percent activity (GTP binding) was 96%. `CCC(=O)N1CCC(C(N)=O)(N2CCCCC2)CC1`: the percent activity (GTP binding) is 96%. `Cc1cc(C)nc(Nc2ncn[nH]2)n1`: the percent activity (GTP binding) was 96%. For the compound `O=Cc1ccc(OCc2cn3ccccc3n2)cc1`, the percent activity (GTP binding) is 97%.

`Cc1ccc(C(=O)Nc2cccc3ncccc23)cc1[N+](=O)[O-]`: the percent activity (GTP binding) was 94%.

For `COc1ccc(NC(=O)/C(C#N)=C\c2cc(OC)c(OCc3ccc(C(=O)O)cc3)cc2Br)cc1`, the percent activity (GTP binding) is 89%. For the compound `Cc1ccc(CSCC(N)C(=O)O)cc1` (configuration not stated), the percent activity (GTP binding) is 97%. As to `CCC(=O)Nc1ccc(Nc2nc(Cl)nc(Nc3ccc(NC(=O)CC)cc3)n2)cc1`, the percent activity (GTP binding) was 94%.

On to `O=C(O)c1cccc(NC(=O)c2cc(-c3cccc(Cl)c3)nc3ccccc23)c1`, for which the percent activity (GTP binding) is 93%.

Turning to `COc1cc2c(C(=O)N3CCN(C)CC3)c(CSc3ccccc3)n(C)c2cc1Br`, the percent activity (GTP binding) is 94%. Consider `CC(=O)C1C(c2ccc(Cl)cc2)c2c(n[nH]c2C)CC1(C)O` (configuration not stated), for which the percent activity (GTP binding) was 97%. For `COc1ccc(NS(=O)(=O)c2cc(NC(=O)C3CCCCC3)ccc2N2CCOCC2)cc1`, the percent activity (GTP binding) was 96%. In the case of `OCCC1CN(Cc2cccc(OC3CCCC3)c2)CCN1Cc1ccsc1` (configuration not stated), the percent activity (GTP binding) is 95%.

Consider `CN1CCN(c2ccc(NC(=O)c3ccc4c(c3)OCCO4)cc2Cl)CC1`, for which the percent activity (GTP binding) is 98%.

Regarding `Cc1cccc2c1N(CCOc1ccccc1)C(=O)C2=O`, the percent activity (GTP binding) was 98%. On to `COc1ccc(C2=NN(c3ccccc3)C(c3cccs3)C2)cc1` (configuration not stated), for which the percent activity (GTP binding) was 94%.

In the case of `O=C1CC(=O)Nc2cc(S(=O)(=O)N3CCN(c4cccc(C(F)(F)F)c4)CC3)ccc2N1`, the percent activity (GTP binding) was 93%. On to `COc1cccc(/C=C2\SC(=N)N(c3ccc(F)cc3)C2=O)c1`, for which the percent activity (GTP binding) was 93%. Then `CNC(=O)COc1ccc(S(=O)(=O)Nc2ccccc2)cc1`, with 98%; and `Cc1ncc([N+](=O)[O-])n1CCOC(=O)c1ccc(Br)cc1`, with 91%. Take `COc1ccc(/C=N/n2c(C)cc(C)cc2=O)cc1`: the percent activity (GTP binding) is 97%.

As to `COc1ccc(N2CCN(C(C)=C3C(=O)c4ccccc4C3=O)CC2)cc1`, the percent activity (GTP binding) is 92%. Consider `CN(C)N(C)C(=O)C(O)(c1ccccc1)c1ccccc1`, for which the percent activity (GTP binding) was 96%. Then `COc1ccc(S(=O)(=O)N2CCN(C(=O)c3cc(C)oc3C)CC2)cc1`, with 97%. As for `CN(C)CCOc1cccc(Br)c1`, the percent activity (GTP binding) was 95%. Consider `COc1ccc(OC)c(S(=O)(=O)Nc2cccc(-c3ccc4nncn4n3)c2)c1`, for which the percent activity (GTP binding) is 95%. Turning to `COc1cccc(Cn2cnc3c([N+](=O)[O-])c(C)c(C)cc32)c1`, the percent activity (GTP binding) is 96%. As to `COc1ccccc1NC(=O)c1c(Br)cnn1C`, the percent activity (GTP binding) was 95%. With `CCn1c(SCC(=O)Nc2nccs2)nnc1-c1ccco1`, the percent activity (GTP binding) is 95%.

For the compound `C=CCN(CC=C)S(=O)(=O)c1ccc(C(=O)Nc2sc3c(c2C(N)=O)CCCCC3)cc1`, the percent activity (GTP binding) was 100%. Regarding `C/C(=N/N1CCN(Cc2cccc3ccccc23)CC1)c1cccnc1`, the percent activity (GTP binding) is 95%.

Regarding `COc1ccc(/C=C/C(=O)c2ccc(OC)cc2O)cc1`, the percent activity (GTP binding) was 96%. Then `O=C(NC(=S)Nc1ccc(S(=O)(=O)Nc2ncccn2)cc1)c1cccc(Br)c1`, with 92%; and `CCCCc1ccc(NC(=S)NCCCN2CCOCC2)cc1`, with 94%; and `CCC(C)N(C(=O)COC(=O)C1C(C(=O)OC)=C(C)NC(C)=C1C(=O)OC)C1CCS(=O)(=O)C1` (configuration not stated), with 95%.

Take `COc1ccc(C(=O)COC(=O)c2nn(C)c(=O)c3ccccc23)c(OC)c1`: the percent activity (GTP binding) was 92%. As for `CCOc1ccc(C(CC(=O)O)n2cnnn2)cc1OC` (configuration not stated), the percent activity (GTP binding) was 91%.

With `Cc1nc2cc(NCc3cccs3)ccc2n1C`, the percent activity (GTP binding) was 97%. With `CCOC(=O)C(C)n1nc(-c2ccccc2)c2ccccc2c1=O` (configuration not stated), the percent activity (GTP binding) was 96%. Then `COc1ccc(C2C(C#N)=C(N)N(c3ncn[nH]3)C3=C2C(=O)CCC3)cc1` (configuration not stated), with 96%; and `CCc1cc2c(=O)c(-c3nc4ccccc4n3C)c(CCCC(=O)O)oc2cc1OC(=O)C(C)(C)C`, with 94%; and `CSc1ncnc2sc(C)c(C)c12`, with 93%. For the compound `CCC(C)(C)NC(=O)C(c1ccccn1)N(C(=O)c1csnn1)c1ccccc1` (configuration not stated), the percent activity (GTP binding) was 96%.

Take `Cc1ccc(C)c(-n2cc(CN3CCN(C(=O)c4ncn[nH]4)CC3)c(-c3ccccc3)n2)c1`: the percent activity (GTP binding) was 95%. As to `COc1ccc(OC)c(CNC(=O)c2cc(=O)[nH]c3ccc(S(=O)(=O)N4CCCC4)cc23)c1`, the percent activity (GTP binding) is 95%.

Turning to `Cn1c(N)c(C(=O)COC(=O)c2cnc(Cl)c(Cl)c2)c(=O)n(C)c1=O`, the percent activity (GTP binding) is 93%. Next, `CN1C=CC=C/C1=C1\SC(=S)N(Cc2ccccc2)C1=O`: 97%. For `O=C(O)/C=C/c1cn(Cc2ccccc2)nc1-c1cccs1`, the percent activity (GTP binding) was 130% [activator] (active). As to `O=C1N/C(=C/c2cccs2)C(=O)N1Cc1ccc(F)cc1`, the percent activity (GTP binding) was 97%. On to `CN(C)c1ccc2c(=O)[nH][nH]c(=O)c2c1`, for which the percent activity (GTP binding) was 99%. In the case of `COc1ccc(CCNC(=O)CN(c2ccccc2)S(C)(=O)=O)cc1`, the percent activity (GTP binding) was 97%.

Take `Cc1ccc(CC2CC(=O)N(c3nc(C)cc(C)n3)C2=O)cc1` (configuration not stated): the percent activity (GTP binding) was 97%.

As to `CC(=O)c1ccc(NC(=S)N(Cc2ccccc2)C(C)C2CC2)cc1` (configuration not stated), the percent activity (GTP binding) was 93%. As for `Cc1ccc(-n2cc(CN(C)Cc3nccn3C)c(-c3cccc(C)c3)n2)cc1`, the percent activity (GTP binding) is 97%. Then `CC(=O)NC1(c2ccc(F)cc2)CCN(C(=O)c2c(F)cccc2F)CC1`, with 92%; and `COCCCNC(NC(=O)c1ccc(OC)cc1)C(Cl)(Cl)Cl` (configuration not stated), with 95%; and `COc1ccc(N(CC(=O)Nc2ccc(C)cc2C)S(=O)(=O)c2ccccc2[N+](=O)[O-])c(OC)c1`, with 93%. Next, `Cc1c(Br)c([N+](=O)[O-])nn1CC(=O)N1CCN(Cc2ccccc2)CC1`: 98%; `Cc1ccc(CN2CCN(Cc3cccc(C)n3)CC2CCO)cc1` (configuration not stated): 94%; `Cc1cccc(NC(=O)Nc2ccc3c(c2)OCO3)n1`: 97%. `NS(=O)(=O)c1ccc(NC(=O)COC(=O)CCc2c[nH]c3ccccc23)cc1`: the percent activity (GTP binding) was 99%. On to `CCOc1cc(NS(=O)(=O)c2ccc(OC)cc2)c(OCC)cc1NC(C)=O`, for which the percent activity (GTP binding) was 97%. Consider `CCOC(=O)C1CCN(C(=O)C2(NC(=O)Nc3cccc(F)c3)CCCCC2)CC1`, for which the percent activity (GTP binding) was 97%.

With `Cc1ccc(C)c(NC(=O)CCC(=O)N/N=C2/CC(=O)CC(C)(C)C2)c1`, the percent activity (GTP binding) was 96%. Consider `C/C(CC(=O)Nc1ccc(C)cc1C)=N\NC(=O)C(C)C`, for which the percent activity (GTP binding) was 98%. Consider `Cc1csc(NC(=O)Nc2ccccc2[N+](=O)[O-])n1`, for which the percent activity (GTP binding) was 97%. Take `O=C(NCCOc1ccccc1F)Nc1ccc(Br)cc1`: the percent activity (GTP binding) is 93%. As for `Cc1noc(C)c1/C=N/Nc1ccc2ccccc2n1`, the percent activity (GTP binding) was 97%. For the compound `CCC(=O)N1c2ccccc2NC2=C(C(=O)CCC2)C1c1ccco1` (configuration not stated), the percent activity (GTP binding) is 98%. On to `CCOC(=O)N1CCN(CCC(=O)Nc2cc(OC)ccc2OC)CC1`, for which the percent activity (GTP binding) is 96%. Then `CCc1cccc(OC2OC(CO)C(O)C(O)C2NC(C)=O)c1` (configuration not stated), with 97%; and `O=C(COC(=O)c1ccc(F)cc1)Nc1nc2ccc([N+](=O)[O-])cc2s1`, with 93%. For the compound `CCOc1cc(/C=N/NC(=O)c2ccc(CSc3nncn3C)cc2)ccc1OCC(=O)N1CCOCC1`, the percent activity (GTP binding) was 93%. Take `O=C(Nc1ccc2c(c1)C(=O)OC2)Nc1cccc2ccccc12`: the percent activity (GTP binding) is 96%.

With `COc1cc(/C=C/C2=CC(C)(C)NC(=S)N2)cc(OC)c1OC`, the percent activity (GTP binding) was 94%. Then `Cc1cc(C(=O)NNC(=O)c2cccc(S(=O)(=O)N3CCOCC3)c2)c2ccccc2n1`, with 93%; and `O=C(Nc1nnc(Cc2ccccc2)s1)c1cnccn1`, with 99%. Turning to `O=C(CP(=O)(c1ccccc1)c1ccccc1)N1CCOCC1`, the percent activity (GTP binding) is 92%. Take `CCOc1ccc(CN2CCN(Cc3ccc(C)o3)CC2CCO)cc1` (configuration not stated): the percent activity (GTP binding) is 96%. As for `CCOc1cc(NC(=S)NCCCN(C)C)c(OCC)cc1NC(=O)C1CC1`, the percent activity (GTP binding) is 95%. Turning to `CCN(CCn1cccn1)C(=O)CC1C(=O)NCCN1Cc1cccc(OC)c1OC` (configuration not stated), the percent activity (GTP binding) was 93%.

On to `COc1ccc(/C=C/C(=O)c2cc(Br)ccc(=O)c2O)cc1`, for which the percent activity (GTP binding) was 78% (active).

Turning to `COc1ccc(C2=NN(C(=O)CCC(=O)O)C(c3cccs3)C2)cc1OC` (configuration not stated), the percent activity (GTP binding) was 96%. Consider `Cc1nn(CC2CC2)c(=O)n1N(C)c1ncc(C(F)(F)F)cc1Cl`, for which the percent activity (GTP binding) was 96%.

Turning to `O=C(Cc1ccc(Cl)cc1)NCc1nc(-c2ccccc2)no1`, the percent activity (GTP binding) is 91%. Then `COc1ccc(/C=C/CN2CCCC(C(=O)c3cc(F)ccc3F)C2)cc1` (configuration not stated), with 96%; and `COc1ccc(NC(=O)c2c(SC)nsc2SC)cc1`, with 100%. On to `COc1cccc(OC)c1C(=O)NC(=S)Nc1ccc(N2CCOCC2)c(Cl)c1`, for which the percent activity (GTP binding) is 95%. Consider `Cc1cccc(C)c1NC(=O)C1CCCN1C(=O)OC(C)(C)C` (configuration not stated), for which the percent activity (GTP binding) is 97%. As to `Cc1cccc(N(C(=O)Cc2cccs2)C(C(=O)NCc2ccco2)c2ccncc2)c1` (configuration not stated), the percent activity (GTP binding) was 101%.
